# Assay outcomes from PubChem BioAssay.
# Pin1 inh: inhibitors of human Pin1. Q13526. AID 504891. actives 0.009% (n = 390,000). Potency, µM (highest dose often 115 µM), for the others: at the top dose activity, negative = inhibition, hits mostly inhibitors. Pin1 FP peptide displacement, HiFluor488, 10 min; active means well fitted inhibition curve with a large enough effect in the polarisation, with a control signal flat, not every such curve was filed as active; inconclusive means small, poorly fitted or top-dose-only effect, or effect the other way, or a change in a side signal; inactive means no such curve, though single readings can be large or run the other way; the % refers to the polarisation; further: potency means the concentration at half of the fitted maximal effect
# GCN5L2 inh: inhibitors of human GCN5L2 histone acetyltransferase; Q92830; GCN5L2 HAT assay, ThioGlo1 CoA-SH fluorescence; Potency, µM (titrated, usually from 58.9 µM), inactives show at the highest dose activity change, negative = inhibition, usual class: inhibitors; actives 0.21% (n = 390,000); AID 504327; further: potency means the concentration at half of the fitted maximal effect
#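 Compounds, pin-transferred from DMSO stocks, meet 20nM GCN5L2 for 15 min before the reaction begins with H3(1-25) peptide (75uM) and acetyl-CoA (70uM). Thiol-reactive ThioGlo1 reports CoA release over 20 min at room temperature.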
# KCNH2 3.1 block: KCNH2 3.1 (human) potassium channel inhibition. activity change, % (tested at about 1.8 µM). U2OS KCNH2 3.1, thallium flux FluxOr; hits give low values. AID 720553. actives 0.95% (n = 340,000);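 active means maximum activity change below -70%; inconclusive means maximum activity change from -70% to -50%; inactive means maximum activity change above -50%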;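 further: thallium influx rate constant from kinetic fluorescence after stimulation buffer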
#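 Virally transduced U2OS (3.1 isoform, 4 h infection in dark at RT) → overnight 37 C → FluxOr + Red40 in HBSS/HEPES, 45 min → stimulation buffer, 2 min kinetic read → rate constant vs DMSO controls.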
# PGK inhibitor: T. brucei PGK inhibition | P07378 | PGK/GAPDH coupled, Kinase-Glo luminescence, 60 min | Potency, µM (doses to about 57.5 µM), inactives show at the highest dose activity change, negative = inhibition, usual class: inhibitors | actives 0.043% (n = 380,000) | AID 602233; further: potency means the concentration at half of the fitted maximal effect; nearly all actives have a fitted effect of over 60% in size
#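 Luminescent ATP detection (Kinase-Glo Plus) follows a 60-minute room-temperature incubation, with wells lacking PGK as controls. Buffer: 100 mM TEA (pH 7.6), 5 mM MgCl2, 0.01% Tween-20. Coupling enzyme GAPDH (100 nM final) supplies unstable 1,3-BPG in-well.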
# RGS4 inhibitor: human RGS4 inhibition; actives 0.039% (n = 390,000); Potency, µM (highest dose often 114 µM), for inactives: at the highest dose activity change, negative = inhibition, actives largely listed as inhibitors; Transcreener GDP fluorescence polarization, RGS4-accelerated GTP hydrolysis; AID 504845; further: potency means the concentration at half of the fitted maximal effect; nearly all actives have a fitted effect of over 75% in size
#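 MLSMR compounds (23 nl, pin-transferred) preincubated 10 min at room temperature with a 500nM (2x) first reagent, then RGS4 at 900nM (2x) plus Transcreener GDP mix added; fluorescence polarization (620/688 nm) read before and after 90 min at 30 °C.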
# KCNH2 WT inh: KCNH2 (human, wildtype) channel inhibition | U2OS, BacMam KCNH2, thallium flux FluxOr; hits give low values | activity change, % at 1.84 µM | actives 0.37% (n = 340,000) | Q12809;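 active means maximum activity change below -70%; inconclusive means maximum activity change between -70% and -50%; inactive means maximum activity change above -50%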
# Target sequence (Q12809 whole entry, looked up): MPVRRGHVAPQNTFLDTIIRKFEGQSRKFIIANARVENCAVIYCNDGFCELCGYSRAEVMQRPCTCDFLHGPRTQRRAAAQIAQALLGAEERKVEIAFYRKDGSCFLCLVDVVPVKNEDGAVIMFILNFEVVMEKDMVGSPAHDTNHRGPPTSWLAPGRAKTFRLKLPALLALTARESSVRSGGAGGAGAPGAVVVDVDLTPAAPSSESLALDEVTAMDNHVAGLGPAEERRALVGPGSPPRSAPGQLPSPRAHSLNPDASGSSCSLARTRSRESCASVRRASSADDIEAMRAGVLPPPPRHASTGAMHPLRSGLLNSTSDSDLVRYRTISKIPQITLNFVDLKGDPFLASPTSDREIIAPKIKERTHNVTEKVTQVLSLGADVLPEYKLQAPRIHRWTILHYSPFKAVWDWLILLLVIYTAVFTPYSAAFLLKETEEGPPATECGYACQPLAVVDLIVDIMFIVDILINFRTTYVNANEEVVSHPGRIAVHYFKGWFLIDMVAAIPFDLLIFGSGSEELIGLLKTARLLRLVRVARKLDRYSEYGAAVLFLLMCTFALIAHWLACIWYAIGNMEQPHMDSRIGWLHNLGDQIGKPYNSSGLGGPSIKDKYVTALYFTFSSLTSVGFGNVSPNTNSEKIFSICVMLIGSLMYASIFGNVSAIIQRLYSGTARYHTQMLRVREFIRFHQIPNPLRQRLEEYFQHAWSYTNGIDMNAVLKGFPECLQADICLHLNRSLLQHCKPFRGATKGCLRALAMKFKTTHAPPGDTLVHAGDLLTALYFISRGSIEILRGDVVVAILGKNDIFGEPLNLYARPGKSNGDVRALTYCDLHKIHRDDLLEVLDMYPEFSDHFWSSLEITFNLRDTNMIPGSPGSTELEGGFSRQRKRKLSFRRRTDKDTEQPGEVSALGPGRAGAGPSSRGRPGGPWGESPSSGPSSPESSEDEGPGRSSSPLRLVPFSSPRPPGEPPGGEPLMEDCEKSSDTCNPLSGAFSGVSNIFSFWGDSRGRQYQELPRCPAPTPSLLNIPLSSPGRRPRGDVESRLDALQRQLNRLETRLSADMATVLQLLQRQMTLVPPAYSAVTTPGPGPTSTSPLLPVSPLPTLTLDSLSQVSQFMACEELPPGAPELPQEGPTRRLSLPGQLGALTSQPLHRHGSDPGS
#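 U2OS cells were transduced with wild-type KCNH2 virus (2.03 x 10^8 / mL) for 4 h at room temperature, then cultured overnight at 37 C. Thallium flux was read with FluxOr dye. Rate constants were normalized to DMSO controls.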
# * hit, by the source's call; i = inactive; ? = inconclusive; · = no result shown; [ ] = another dose, or the depositor's remark. Hits are enriched below; roughly 1.2% of the tested compounds scored in any of these assays. Unless noted, the call rests on the fitted dose curve; in most records, active means well fitted curve in the direction sought with a large enough effect; inconclusive means small, poorly fitted or top-dose-only effect, or another doubt; inactive means no such curve, though single readings can be large; an effect the other way counts as inactive or inconclusive. On the % scale 0 is the no-effect control and ±100 the full control effect.
SMILES,Pin1 inh,GCN5L2 inh,KCNH2 3.1 block,PGK inhibitor,RGS4 inhibitor,KCNH2 WT inh
Cc1ccc(SC[C@H](Cc2ccccc2)N2CCN(CCc3ccccc3)CCC2=O)cc1,25%,-22%,-106*,3%,11%,-101*
NS(=O)(=O)c1ccc(NCc2ccccc2OCc2ccc(F)cc2)cc1,0%,?,-22,3%,4%,-5
Cc1ccc(C)c(NC(=O)Cn2c(=O)n(-c3ccccc3C)c(=O)c3c2c2cc(C)ccc2n3C)c1,-2%,-5%,·,10%,13%,·
COc1ccc(-c2nc(Cn3c(SCc4ccccc4F)nc4ccncc43)c(C)o2)cc1,14%,-13%,-109*,6%,-30%,11
CSc1ccc(/C=C(/NC(=O)c2ccccc2)C(=O)NCCCn2ccnc2)cc1,3%,0%,?,-10%,-13%,11
CCC(=O)Nc1cccc(SC)c1,-1%,-2%,-83*,i,-9%,0
CCCCCCN1C=C/C(=C\C=C(C#N)C#N)c2ccccc21,25%,-9%,-105*,-6%,-1%,-148*
CC1CCN(c2ccc([N+](=O)[O-])cc2C(=O)O)CC1,20%,25%,-178*,-6%,-3%,-133*
CCc1ccc(NC(=O)c2sc3nc4n(c(=O)c3c2C)CCC4)cc1,20%,-22%,-91*,-5%,-35%,8
CCOc1ccc(-c2cn3c(n2)sc2cc(C(=O)NCCCN(CC)CC)ccc23)cc1,-1%,-15%,·,3%,-12%,·
O=C(NCCc1nc2ccccc2n1CCOc1ccccc1)C1CCCCC1,5%,·,·,·,19%,·
C1CCC(NC(=NC2C3CC4CC(C3)CC2C4)N2CCOCC2)CC1 (configuration not stated),·,7%,·,·,0.34µM*,·
CCCCC/C=C\CC1OC1C/C=C\C/C=C\CCCC(=O)O (configuration not stated),·,8%,·,·,·,·
CC(C)(C)C(=O)OCc1nc(-c2ccc(C(F)(F)F)cc2)cs1,-2%,-3%,-93*,-6%,-40%,12
Cc1ccc(CN2CC(C(=O)N3CCN(S(=O)(=O)c4ccc(C(C)C)cc4)CC3)CC2=O)cc1 (configuration not stated),-14%,-2%,-79*,4%,1%,3
O=S(=O)(c1ccccc1)N1CCN(Cc2ccccc2C(F)(F)F)CC1,?,-7%,4,-6%,-11%,8
COc1ccc(S(=O)(=O)N2CCC(n3cnc4cc(C(F)(F)F)ccc43)CC2)cc1,0%,1%,-86*,4%,30%,-87*
COc1cc(/C=C2\SC(=S)N(Nc3ncc(C(F)(F)F)cc3Cl)C2=O)ccc1O,80%,-1%,-10,-10%,?,-3
CC(=O)c1ccc(S(=O)(=O)N2CCCC(N(C)CCc3ccccc3)C2)cc1 (configuration not stated),0%,1%,-94*,i,-13%,?
CN1CCC(OC(=O)c2ccc(Br)cc2)CC1,-2%,·,0,-9%,-13%,2
COc1ccc(C(=O)CCN2CCN(c3ccc(OC)cc3)CC2)cc1,4%,1%,-71*,i,-32%,15
O=C(COC(=O)/C=C/c1ccc([N+](=O)[O-])cc1)NCc1ccccc1,0%,-2%,-8,7%,7%,1
CCCCN1CCc2c(c3ccccc3n2Cc2ccccc2)C1,-6%,-4%,-94*,·,-3%,?
CCCCC/C=C\C/C=C\CCCCCCCC(=O)O[C@@H](CO)COC(=O)CCCCCCCCCCCCCCCCC,·,41%,·,·,2.7µM*,·
COCc1c(C(=O)OCC(=O)NCCN2C(=O)CSC2=O)oc2ccccc12,7%,-2%,8,-5%,21%,-120*
SMILES,Pin1 inh,GCN5L2 inh,KCNH2 3.1 block,PGK inhibitor,RGS4 inhibitor,KCNH2 WT inh
OC(CNCC1(N2CCCCC2)CCCCC1)COc1ccc(Cl)cc1Cl (configuration not stated),5%,2%,-86*,0%,1%,?
NCCCn1c(C(=O)c2cc(Cl)c(N)c(Cl)c2)c2ccc(C(F)(F)F)cc2[n+]1[O-],4%,-6%,-125*,5%,-20%,10
CC(=O)Nc1ccc(SC[C@H](c2ccccc2)N2CCN(CCc3ccccc3)CCC2=O)cc1,·,21%,·,·,·,·
Cc1ccc(C2C3=C(CCCC3=O)OC3=C2C(=O)CCC3)cc1,8%,-3%,3,0%,21%,9
CC12CN3CC(C)(CN(C1)C3c1ccccc1F)C2 (configuration not stated),-7%,3%,-99*,0%,7%,1
COc1cccc(Cn2c(=O)n(-c3cc(C)cc(C)c3)c(=O)c3oc4ccccc4c32)c1,39%,-11%,·,1%,-24%,·
Nc1ccc(Sc2nc3ccccc3[nH]2)cc1,4%,-4%,7,-4%,15%,-84*
Cc1c(C(=O)N(C)C)c2ccc(Cl)cc2n1O,1%,1%,-107*,2%,21%,0
Cc1ccc(NC(=O)Nc2nnc(SCC(=O)N3CCC(C)CC3)s2)cc1,-1%,-4%,·,1%,15%,·
S=C1NCN(C2CCCCC2)CN1c1ccccc1,0%,-4%,-96*,-6%,0%,-3
CCc1ccc(OCC(=O)N(Cc2ccc(C)o2)C2CCS(=O)(=O)C2)cc1 (configuration not stated),0%,-5%,·,·,6%,·
COc1ccc(NC(=O)C2CCN(S(=O)(=O)c3ccc4[nH]c(=O)ccc4c3)CC2)c(OC)c1,-4%,3%,·,-3%,-30%,·
O=C(Nc1ccc(NC(=O)c2cc3ccccc3o2)cc1)c1ccco1,12%,-2%,-75*,-11%,-5%,-9
O=C(NC1=C(Nc2ccc(Cl)cc2)C(=O)c2ccccc2C1=O)c1ccccc1,9%,-6%,-1,-11%,-12%,2
CC(=O)c1ccc(N2C(=O)N(Cc3cc(C)ccc3C)c3ccccc3S2(=O)=O)cc1,0%,-9%,·,-5%,4%,·
CCNc1cccc(S(=O)(=O)N2CCN(S(=O)(=O)c3ccc4c(c3)OCCO4)CC2)c1,-2%,·,·,·,·,·
CNC(=O)CSc1nnc(-c2ccncc2)n1Cc1ccccc1,-6%,-15%,0,-4%,20%,-8
O=C(CSc1nc2c(cnn2-c2ccc(F)cc2)c(=O)[nH]1)Nc1ccccc1C(F)(F)F,17%,2%,·,-6%,4%,·
O=C(c1ccccc1Cl)n1nc(-c2cccnc2)nc1NCc1ccc(F)cc1,8%,-8%,·,-8%,-26%,·
Cc1nc2nc(SCC(=O)NCc3ccccc3)nn2c(C)c1Cc1ccccc1Cl,11%,-7%,·,-5%,0%,·
CCCCCCCCCCCCCCCC(=O)OC[C@H](COP(=O)([O-])OCC[N+](C)(C)C)OC(=O)CCCCCCCCCCCCCCC,·,2%,·,·,·,·
O=C(Nc1ccccc1)N1CCC2(CC1)CCN(C(=O)c1cnccn1)CC2,·,3%,·,·,·,·
